Bioassay records (PubChem)
Mac1 fbg inh: inhibitors of CD11b/CD18 adhesion to fibrinogen, primary screen, K562 cells, luminescence; 93,000 tested, 0.54% active; Integrin beta-2 (Homo sapiens) + Integrin alpha-M (Homo sapiens), P05107+P11215; AID 1497, 2009; ATPlite luminescence; Mn2+ added to activate the integrin; inhibition, % at 10 µM;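 active means primary inhibition of 50% or more at 10 µM, then 40% or more on retest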
CYP2C9 inh: blockers of cytochrome P450 2C9 activity – biochemical, luminescence, ADME assay, primary screen; P11712; CYP2C9 Supersomes, luciferin-H conversion; inhibition, % at 5 µM; 96,000 tested, 20% active;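 active means blocking of liver enzyme CYP2C9 beyond about 50% at 5 µM, limit read from the data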
Target sequence (P11712 whole entry, looked up): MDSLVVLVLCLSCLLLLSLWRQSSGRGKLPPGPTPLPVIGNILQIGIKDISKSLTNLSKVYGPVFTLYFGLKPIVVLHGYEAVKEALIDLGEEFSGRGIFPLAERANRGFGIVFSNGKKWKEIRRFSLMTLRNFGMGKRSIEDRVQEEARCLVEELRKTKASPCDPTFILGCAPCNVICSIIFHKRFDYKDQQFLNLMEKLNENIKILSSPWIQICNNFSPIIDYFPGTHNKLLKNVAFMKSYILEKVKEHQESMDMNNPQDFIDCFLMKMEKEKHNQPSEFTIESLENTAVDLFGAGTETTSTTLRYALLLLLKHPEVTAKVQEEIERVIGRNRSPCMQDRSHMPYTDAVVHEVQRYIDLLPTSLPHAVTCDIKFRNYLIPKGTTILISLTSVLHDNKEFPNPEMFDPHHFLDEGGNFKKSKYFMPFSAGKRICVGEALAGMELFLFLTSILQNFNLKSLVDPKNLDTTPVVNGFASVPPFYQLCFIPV
CYP2C19 act: human CYP2C19 activators, primary screen, biochemical, luminescence | Cytochrome P450 2C19 (Homo sapiens), P33261 | activation factor at 5 µM | recombinant CYP2C19, luciferin-H EGE luminescence; active compounds read high; 0 = fully inhibited enzyme, 1 = untreated enzyme | 96,000 tested, under 10 active;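 active means activation factor of at least 2 at 5 µM in the primary screen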
CYP2C19 inhib: blockers of cytochrome P450 2C19 activity – biochemical, luminescence, ADME assay, primary screen; P33261; CYP2C19 Supersomes, luciferin-H EGE luminescence, 30 min; inhibition, % at 5 µM; 96,000 tested, 21% active;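 active means CYP2C19 inhibition above a set limit at 5 µM in the primary screen, cut at about 50% in these data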
CD11b adhes enh: enhancers of CD11b/CD18 adhesion to fibrinogen, primary screen, K562 cells, luminescence; Integrin beta-2 (Homo sapiens) + Integrin alpha-M (Homo sapiens), P05107+P11215; ATPlite luminescence; activation, % at 10 µM; 93,000 tested, 0.07% active; AID 1499, 2009;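 active means 10 µM primary screen giving 50% or more activity, confirmed by 40% or more on retest at that dose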
CYP2C9 activ: human CYP2C9 activators, primary screen, biochemical, luminescence; Cytochrome P450 2C9 (Homo sapiens), P11712; recombinant CYP2C9, luciferin-H conversion; active compounds read high; factor 1 = untreated enzyme, 0 = blocked; activation factor at 5 µM; 96,000 tested, 1.4% active; AID 1024, 2008;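 active means activation factor of 2 or more for CYP2C9 at a 5 µM dose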
Numbers stand for hits; n = inactive; x = no result shown. A selection: hits, their analogues and other compounds. The true share with any hit is near 28%.

SMILES | Mac1 fbg inh | CYP2C9 inh | CYP2C19 act | CYP2C19 inhib | CD11b adhes enh | CYP2C9 activ
Cc1ccc(S(=O)(=O)Oc2ccc(C(c3c(C)[nH][nH]c3=O)c3c(C)[nH][nH]c3=O)cc2)cc1 | n | n | n | n | n | n
Cc1ccc(NC(=O)CSc2nnc(C(F)(F)F)n2C)cc1[N+](=O)[O-] | n | x | x | x | n | x
O=C(CCCc1ccccc1)N1CCN(c2ccc([N+](=O)[O-])cc2)CC1 | x | n | n | n | x | n
CCOc1cc(C(=S)N2CCCCC2)ccc1OS(=O)(=O)c1ccc(Br)cc1 | n | 69.1 | n | 56.1 | n | n
COc1ccc(/C=C2/C(=O)N=C(N)N2C)cc1OC | n | n | n | n | n | n
Oc1c(C(c2ccco2)N2CCN(C(c3ccccc3)c3ccccc3)CC2)sc2ncnn12 (stereo not drawn) | n | 93.6 | n | 95.1 | n | n
CC(Oc1ccc(-c2ccccc2)c(F)c1)c1ccn(S(=O)(=O)c2ccc(Cl)cc2)n1 (stereo not drawn) | x | 68 | n | n | x | n
O=C(c1ccc2ccccc2n1)N1CCN(c2ccccc2)CC1 | n | n | n | n | n | n
CNC(=O)c1sccc1S(=O)(=O)Cc1c(Cl)cccc1Cl | n | 53.7 | n | 87.3 | n | n
CCCCNC(=O)COC(=O)c1cc(F)c(F)cc1Cl | n | x | x | x | n | x
O=C(/C=C/c1ccc(Br)cc1)N1CCN(c2cccc(C(F)(F)F)c2)CC1 | n | x | x | x | n | x
Cc1nn2c(=O)cc(CSc3nc4ccccc4[nH]3)nc2s1 | n | n | n | 58 | n | n
COCCOCCn1c(CCCO)nc2ccccc21 | n | n | n | n | n | n
Cc1cc(Nc2ccccc2)n(-c2nc3ccccc3[nH]2)n1 | n | 69.2 | n | n | n | n
CCc1nnc(NC(=O)CSc2nnc(Cc3ccc(OC)cc3)o2)s1 | n | 53 | n | n | n | n
NC(=O)c1ccccc1NS(=O)(=O)c1cccs1 | n | n | n | n | n | n
Cc1ccc(N2CC(C(=O)Nc3cccnc3)CC2=O)cc1 (stereo not drawn) | n | n | n | n | n | n
O=C1c2cccnc2C(Nc2ccccc2)N1Cc1ccco1 (stereo not drawn) | n | n | n | n | n | n
CCSc1nc(-c2ccc(OC)cc2)n(-c2nc3ccccc3s2)n1 | n | 54 | n | n | n | n
COCCN1C=C(C(=O)OC)C(c2ccccc2C(F)(F)F)C(C(=O)OC)=C1 | n | n | n | n | n | n
CCOC(=O)C1=C(c2ccccc2)N(C)C(=O)NC1c1ccc(O)c(OC)c1 (stereo not drawn) | n | n | n | 69.4 | n | n
COC(=O)CNC(=O)CSc1nnc(C)c(=O)[nH]1 | n | x | x | x | n | x
c1nc(N2CCOCC2)c2c3c(sc2n1)CCCC3 | n | n | n | 65 | n | n
C=CCn1c(C)cc(C(=O)CSc2nc3ccccc3c(=O)[nH]2)c1C | n | n | n | n | n | n
COc1cccc(C(=O)CSc2nnnn2C2CCCCC2)c1 | n | 68 | n | n | n | n
SMILES | Mac1 fbg inh | CYP2C9 inh | CYP2C19 act | CYP2C19 inhib | CD11b adhes enh | CYP2C9 activ
CN(C)/C=C/C(=O)c1ccc(Cl)cc1 | x | n | n | n | x | n
O=C(Nc1ccc(F)cc1)c1ccccc1CC[N+](=O)[O-] | n | n | n | n | n | n
Cn1c(=O)n(CCN2CCOCC2)c(=O)c2c1nc1n2CCN1c1ccc(Oc2ccccc2)cc1 | n | n | n | n | n | n
O=C(NCCCN1CCOCC1)c1cc2c(s1)CSC2 | x | n | n | n | x | n
CCOC(=O)c1cnn(-c2cccc(Cl)c2)c1N | n | n | n | 62 | n | n
Cc1c(Br)c([N+](=O)[O-])nn1C(C)C(=O)Nc1c(C)n(C)n(-c2ccccc2)c1=O (stereo not drawn) | n | n | n | n | n | n
CCc1ccc(C2=Nn3c(nnc3-c3cccs3)SC2)cc1 | n | n | n | n | n | n
CCOC(=O)N1CCC(Nc2c(N3CCN(c4cccc(C(F)(F)F)c4)CC3)c(=O)c2=O)CC1 | n | 58 | n | n | n | n
CCOC(=O)CSc1nc2ccsc2c(=O)n1C1CCN(C(=O)OCC)CC1 | n | 61.5 | n | n | n | n
O=C1NCCCC2c3c(cc(Br)c(O)c3Br)OC12N1CCCCC1 (stereo not drawn) | n | n | n | 97 | n | n
COc1ccc(S(=O)(=O)NC2CCCCC2)cc1C | n | n | n | 60.0 | n | 3
Cc1nc2sccn2c1-c1csc(NCc2ccccc2)n1 | 109 | 62 | n | 90 | n | n
COCCCn1c(SCc2cccc(C(F)(F)F)c2)nc2cc(OC)c(OC)cc2c1=N | x | 82.0 | n | n | x | n
Cc1cc(Nc2ccc(Br)c(C)c2)n2nc(C)nc2n1 | n | n | n | n | n | n
CCN(CC)CCNc1nc(-c2ccccc2)c2c(c1C#N)CC(C)(C)OC2 | n | n | n | n | n | n
CCOC(=O)CC1C(=O)NCCN1C(=O)Nc1ccccc1 (stereo not drawn) | n | n | n | n | n | n
O=C(CC12CC3CC(CC(C3)C1)C2)N1CCCC1 | n | n | n | n | n | n
O=C(Cc1ccc(Br)cc1)N1CCN(c2ccc(F)cc2)CC1 | n | 76 | n | 97 | n | n
COc1ccccc1CC(=O)N1CCCC1 | n | n | n | n | n | n
Cc1csc(NC(=O)CSc2nnc(-c3cccs3)n2C)n1 | n | n | n | 52 | n | n
O=C(N/N=C/c1c[nH]c2c1ccc1ccccc12)c1ccc([N+](=O)[O-])cc1 | n | x | x | x | n | x
CSc1nc(-c2ccccc2)nc(N)c1C(C)=O | n | 63 | n | n | n | n
CCCCn1cc(C(=O)c2cc(Br)ccc2O)cc(C#N)c1=O | x | 59 | n | 78 | x | n
CCCC(C)NC(=O)c1nc(-c2ccccc2)n(-c2ccccc2)n1 (stereo not drawn) | n | 85.8 | n | n | n | n
COc1ccc(/C=C/C(=O)Nc2cc(C)nn2-c2nc3ccccc3[nH]2)cc1 | n | x | x | x | n | x
Clc1ccc(Cn2cc(/C=N/n3cnnc3)c3ccccc32)cc1 | n | n | n | 80.2 | n | n
CC(C)Cn1cc(C(=O)NC2CCN(Cc3ccccc3)CC2)c2c3ccccc3n(C)c2c1=O | n | n | n | 57 | n | n
c1cc2c(cc1Cn1cnnn1)OCO2 | n | 56 | n | n | n | n
